Compound activity deposited in PubChem by National Center for Advancing Translational Sciences (NCATS).
HCMV inh – blocks human cytomegalovirus replication; activity change, negative = inhibition, % at 57.5 µM; 410,000 compounds, 4.5% hits; AID 1259415; HFF cells, HCMV-luciferase reporter, 72 h; stronger effect = lower value; in the data active means activity change below about -60%; inconclusive means no clear call, values can overlap the other calls; inactive means above about -39%
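Cell-based, HFFs, 1000 cells/well, 16 h 37C; cpds in DMSO + HCMV-luc, MOI 1 PFU/cell; 72 h 37C; OneGlo luminescence after 5 min RT; norm. to buffer vs Salinomycin 10uM.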
FMDV inh – foot and mouth disease virus antiviral activity. Potency, µM (titrated, usually from 57.9 µM), actives largely listed as inhibitors. 410,000 compounds, 1.2% hits. FMDV antiviral cell-based qHTS; calls by dose curve; tested in HEK293T cells; further: read-out not given here; nearly all actives have a fitted effect of over 45% in size
MARV entry inh – inhibitors of Marburg virus binding or cell entry; AID 540276; Marburg virus pseudotyped entry inhibition, cell reporter; Potency, µM (titrated, usually from 37.8 µM), actives largely listed as inhibitors; 300,000 compounds, 1.8% hits; calls by dose curve; tested in HEK293 cells
Lassa entry inh – inhibitors of Lassa virus binding or cell entry | Potency, µM (series often up to 37.9 µM), hits mostly inhibitors | Lassa virus pseudotype entry inhibition, cell reporter | 300,000 compounds, 1.2% hits; calls by dose curve; tested in HEK293 cells; further: nearly all actives have a fitted effect of over 50% in size
Hits are given with their value; ! = not active in a repeat. The list is not random: actives were taken first. Their share in the collection is about 6.2%.

How did Cc1noc(C(=O)NCc2ccccc2)c1Cl do in these assays?
HCMV inh: inactive; FMDV inh: inactive

Results for COC(=O)c1cccc(NS(=O)(=O)c2cccs2)c1C ?
HCMV inh: inactive; FMDV inh: inactive; MARV entry inh: inactive; Lassa entry inh: inactive

What do the screens show for `O=C1c2cccc(OCC(=O)N3CCCc4ccccc43)c2CCN1Cc1ccc(F)cc1`?
HCMV inh: inactive; FMDV inh: 20µM; MARV entry inh: inconclusive; Lassa entry inh: inconclusive

Results for CC(O)(c1cccnc1)c1nc(/C=C/c2ccccc2)cs1 (stereo unspecified) ?
HCMV inh: -82.6; FMDV inh: inconclusive

How did Cc1ccc(Nc2c([N+](=O)[O-])ccc3nonc23)c(C)c1 do in these assays?
HCMV inh: inconclusive; FMDV inh: inactive; MARV entry inh: inactive; Lassa entry inh: inactive

How did COC(=O)c1cscc1S(=O)(=O)Cc1ccccc1 do in these assays?
HCMV inh: inactive; FMDV inh: inactive

Results for CCC[C@H]1[C@@H](NS(=O)(=O)c2ccc([N+](=O)[O-])cc2)CC[C@@]23CCCN2C(=O)CCC[C@@H]13 ?
HCMV inh: inactive

What do the screens show for `CC1CCN(C(=O)CSc2nc(-c3ccc(C(C)C)cc3)no2)CC1`?
HCMV inh: inactive; FMDV inh: inactive; Lassa entry inh: inactive

What do the screens show for `C=Cc1ccc(Cn2c(C(=O)O)c(CNCc3ccc(F)cc3)c3ccc(C)cc32)cc1`?
HCMV inh: -91; FMDV inh: inconclusive; Lassa entry inh: inconclusive

Results for CCOc1ccccc1-n1cc2c(c1-c1ccc(OC)cc1)c(=O)n(C)c(=O)n2C ?
HCMV inh: inactive; FMDV inh: inactive; MARV entry inh: inactive; Lassa entry inh: inactive

How did COC(=O)c1cccc(N2C(=O)C[C@](Sc3ccc(OC)cc3)(C(=O)N(C)C)[C@H]2c2ccc(OC)cc2)c1 do in these assays?
HCMV inh: inactive

How did CN1CCN(Cc2cc(Cl)c3cccnc3c2OC(=O)c2cccs2)CC1 do in these assays?
HCMV inh: inconclusive; FMDV inh: inactive; MARV entry inh: inconclusive; Lassa entry inh: inactive

Results for O=C(O)c1[nH]c2ccccc2c1C(c1ccccc1)c1c(C(=O)O)[nH]c2ccccc12 ?
HCMV inh: inactive; FMDV inh: inactive

How did COC(=O)c1ccc2nc(NC(=O)C(C)(C)C)sc2c1 do in these assays?
HCMV inh: -63; FMDV inh: 14µM; MARV entry inh: inconclusive; Lassa entry inh: 1.1µM

How did COc1ccc(Cn2c(C(=O)O)c(CNCc3ccc(OC)cc3OC)c3ccc(C)cc32)cc1 do in these assays?
HCMV inh: inconclusive; FMDV inh: inconclusive; Lassa entry inh: inactive

What do the screens show for `COc1cccc(CNc2ncnc3sc(C(=O)N4CC5CCC4C5)c(C)c23)c1OC` (stereo unspecified)?
FMDV inh: inactive

Results for CCCC[C@H]1CN2[C@@H](CC[C@@H](C)[C@@H]2c2ccc(Br)cc2)C(=O)O1 ?
MARV entry inh: inactive

How did CCc1noc(C)c1C(=O)N1CCOc2ccc(CN3CCN(c4ccccn4)CC3)cc2C1 do in these assays?
FMDV inh: inactive

What do the screens show for `CCS(=O)(=O)N1CC(=O)N(c2ccc(Cl)cc2C)C(C)(C(=O)NC2CCCCC2)C1` (stereo unspecified)?
HCMV inh: inactive; FMDV inh: inactive; Lassa entry inh: inactive

What do the screens show for `CN(C)S(=O)(=O)c1cc(NC(=O)CSc2cccc[n+]2[O-])ccc1Cl`?
HCMV inh: inactive; FMDV inh: inactive

How did CN(C)CCNS(=O)(=O)c1ccc(N2CCN(c3ccc(F)cc3)CC2)c([N+](=O)[O-])c1 do in these assays?
HCMV inh: -76; FMDV inh: inconclusive; MARV entry inh: 18µM; Lassa entry inh: inconclusive

Results for Cc1cc(C)c(S(=O)(=O)NCc2ccc3c(c2)CCN3C(=O)c2ccccc2)c(C)c1 ?
HCMV inh: -60; FMDV inh: inconclusive; Lassa entry inh: inactive

Results for CNC(=O)C1CCN(S(=O)(=O)c2c(C)noc2/C=C/N(C)C)CC1 ?
HCMV inh: inactive; FMDV inh: inactive

How did COc1ccc(NC(=O)c2nnn(CC(=O)Nc3cccc(C)c3C)c2N)c(OC)c1 do in these assays?
HCMV inh: inactive; FMDV inh: inactive; Lassa entry inh: inactive

Results for CCO[C@@H]1OC(C(N)=O)=C[C@H](c2ccc3c(c2)OCO3)[C@H]1CCCO ?
HCMV inh: -95.2; FMDV inh: inactive

How did COc1ccc(-c2nc(C)sc2CC(=O)O)cc1 do in these assays?
HCMV inh: -83; FMDV inh: inactive; MARV entry inh: inconclusive; Lassa entry inh: inactive

Results for Cc1cccc(-n2ncc3c2CCCC3NC(=O)CN2CCCC2=O)c1C (stereo unspecified) ?
HCMV inh: inactive; FMDV inh: inactive; MARV entry inh: inconclusive; Lassa entry inh: inconclusive

Results for COC(=O)c1ccc(C(=O)OC)c(NC(=O)c2c(-c3ccccc3)noc2C)c1 ?
HCMV inh: inactive; FMDV inh: inactive; MARV entry inh: inactive; Lassa entry inh: inactive

What do the screens show for `CC(C)CC(=O)N1CCN(c2ccc([N+](=O)[O-])cc2Cl)CC1`?
HCMV inh: inactive; FMDV inh: inconclusive; MARV entry inh: inconclusive; Lassa entry inh: inactive

How did COc1cc(Cl)c(CN2CCOc3ccc(CN4CCCCC4CO)cc3C2)cc1OC (stereo unspecified) do in these assays?
FMDV inh: inactive

Results for CCn1c(/C=C/c2ccccc2Cl)nc2ccccc2c1=O ?
HCMV inh: -78.9; FMDV inh: inactive; MARV entry inh: inactive; Lassa entry inh: inactive

How did CCOc1cc(/C=C2\CCC/C(=C\c3cc(Cl)c(O)c(OCC)c3)C2=O)cc(Cl)c1O do in these assays?
HCMV inh: -98; FMDV inh: 16µM; MARV entry inh: 11µM; Lassa entry inh: 8.9µM

What do the screens show for `CC(C)C(CCNC1CCN(C)CC1)c1ccc(Cl)cc1` (stereo unspecified)?
HCMV inh: -99; FMDV inh: inactive

Results for Cc1ccc(NC(=O)C2CC(=O)N(Cc3ccccc3)C2)cc1S(=O)(=O)N1CCCCCC1 (stereo unspecified) ?
HCMV inh: -77.2; FMDV inh: inconclusive; MARV entry inh: inconclusive; Lassa entry inh: inconclusive

What do the screens show for `O=C(NNC(=O)c1cccnc1SCc1cccc([N+](=O)[O-])c1)c1ccc(F)cc1`?
HCMV inh: -91.6; FMDV inh: inactive; MARV entry inh: inconclusive; Lassa entry inh: inconclusive

How did Cc1cccc(N2CCN(C(c3ccccc3)c3nnnn3C(C)(C)C)CC2)c1C (stereo unspecified) do in these assays?
HCMV inh: inactive; FMDV inh: inactive; MARV entry inh: inconclusive; Lassa entry inh: 3.26µM

Results for Cc1cccc(NC(=O)CSc2nnc(CNC(=O)c3ccc(S(=O)(=O)N(C)C)cc3)n2-c2cccc(C)c2)c1 ?
HCMV inh: inactive; FMDV inh: inactive; MARV entry inh: inactive; Lassa entry inh: 14.1µM

What do the screens show for `Cn1c(Nc2ccccc2)nc2cnc(-c3ccc(S(C)(=O)=O)cc3)cc21`?
HCMV inh: inactive

How did Cc1ccn(-c2ccc([N+](=O)[O-])cc2)n1 do in these assays?
HCMV inh: -88; FMDV inh: inactive; MARV entry inh: inactive; Lassa entry inh: inactive

What do the screens show for `O=c1[nH]c(O)c(C=Nc2ccc(F)c(Cl)c2)c(=O)[nH]1`?
HCMV inh: inconclusive; FMDV inh: inactive

How did Cc1ccc(C)c(CN2CCC(CNC(=O)Nc3ccc(Br)cc3F)CC2)c1 do in these assays?
HCMV inh: -78.5!; FMDV inh: inconclusive; MARV entry inh: 4.47µM; Lassa entry inh: inconclusive
